Screening data deposited in PubChem by National Center for Advancing Translational Sciences (NCATS).
RGS12 GoLoco inh – blocks human Gai1 binding to RGS12 GoLoco peptide, red readout | P63096 | Gai1:RGS12 GoLoco peptide FP, rhodamine, 10 min | Potency, µM (highest dose often 61.6 µM), inactives show at the highest dose activity, negative = inhibition, hits mostly inhibitors | hit rate 0.44% among 230,000 | AID 880; active = well fitted inhibition curve with a large enough effect, not every such curve was filed as active; inactive = no such curve, though single readings can be large or run the other way; note: nearly all actives have a fitted effect of over 30% in size
APEX1 inh – blocks human APE1 abasic DNA cleavage | P27695 | recombinant APE1, TAMRA/BHQ-2 abasic DNA cleavage fluorescence | Potency, µM (top dose mostly 65.8 µM), for inactives: top-dose activity change, negative = inhibition, usual class: inhibitors | hit rate 0.35% among 350,000 | AID 2517;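 note: plate controls were vehicle for no effect and reference inhibitor for full effect; nearly all actives have a fitted effect of over 55% in size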
Target sequence (P27695 whole entry, looked up): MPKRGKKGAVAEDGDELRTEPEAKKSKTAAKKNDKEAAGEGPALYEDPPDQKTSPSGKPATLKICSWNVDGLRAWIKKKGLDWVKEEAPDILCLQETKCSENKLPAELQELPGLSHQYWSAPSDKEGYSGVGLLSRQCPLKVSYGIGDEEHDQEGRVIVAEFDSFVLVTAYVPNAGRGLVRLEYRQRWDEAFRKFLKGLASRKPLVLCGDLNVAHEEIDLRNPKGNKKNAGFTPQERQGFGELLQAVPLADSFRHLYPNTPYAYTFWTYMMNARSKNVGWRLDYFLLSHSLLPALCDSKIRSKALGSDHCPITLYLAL
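Measures dequenching upon AP-site incision of a 5'-TAMRA/3'-BHQ-2 THF-containing duplex, 50 nM; human APE1 0.75 nM after 15 min room-temperature exposure to compound; kinetic three-point read at one-minute spacing.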
BLM helicase inh – Bloom syndrome helicase (human) inhibition. recombinant BLM DNA unwinding, fluorescence dequenching. Potency, µM (top dose mostly 56.1 µM), inactives show top-dose activity change, negative = inhibition, hits mostly inhibitors. hit rate 0.2% among 350,000;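 note: plate controls were vehicle for no effect and no enzyme for full effect; nearly all actives have a fitted effect of over 35% in size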
JMJD2E inh – JMJD2E (human) inhibition. Potency, µM (top dose mostly 57.1 µM), for the others: at the top dose activity change, negative = inhibition, usual class: inhibitors. hit rate 1.6% among 230,000. B2RXH2. JMJD2E catalytic domain, FDH-coupled NADH fluorescence (FDH is formaldehyde dehydrogenase);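 note: 0% = wells with enzyme and -100% = buffer wells without enzyme; nearly all actives have a fitted effect of over 50% in size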
Target sequence (B2RXH2 1-337 limits assumed): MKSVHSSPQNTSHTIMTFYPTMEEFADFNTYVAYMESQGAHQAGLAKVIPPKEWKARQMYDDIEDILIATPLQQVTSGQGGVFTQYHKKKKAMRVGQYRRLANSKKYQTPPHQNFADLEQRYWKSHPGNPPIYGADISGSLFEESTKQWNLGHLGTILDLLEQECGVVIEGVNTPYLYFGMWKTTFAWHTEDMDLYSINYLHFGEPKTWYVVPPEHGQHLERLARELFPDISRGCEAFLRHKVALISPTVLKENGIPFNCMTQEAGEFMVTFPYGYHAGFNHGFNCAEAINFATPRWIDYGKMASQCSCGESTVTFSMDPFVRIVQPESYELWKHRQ
RECQ1 helicase – blocks DNA unwinding by human RECQ1; P46063; RECQ1 DNA unwinding, red fluorescence kinetic read; Potency, µM (series often up to 57.3 µM), without a hit: top-dose activity, negative = inhibition, usual class: inhibitors; hit rate 0.54% among 240,000;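 note: plate controls were vehicle for no effect and no enzyme for full effect; nearly all actives have a fitted effect of over 30% in size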
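50 nM RECQ1T1 preincubated 15 min with compound in Tris pH 8.0 buffer with MgCl2, DTT, Tween-20 and 2.5 ug/ml poly(dI-dC); started with 200 nM TAMRA/BHQ-2 forked duplex and 2 mM ATP. Unwinding read as fluorescence (525/598 nm), two reads 2 h apart.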
L3MBTL1 block – inhibitors of human L3MBTL1 | Q9Y468 | AlphaScreen L3MBTL1–H3K9me1 peptide binding | Potency, µM (top dose mostly 57.1 µM), inactives show at the top dose activity, negative = inhibition, most hits filed as inhibitors | hit rate 0.66% among 230,000 | AID 485360; note: nearly all actives have a fitted effect of over 60% in size
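Read-out is AlphaScreen signal from streptavidin donor and nickel chelate acceptor beads (10 ug/mL final each) bridging L3MBTL1 (50 nM) and biotinylated K9-monomethylated H3(1-15) peptide (75 nM), after 30 min compound exposure at room temperature.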
* marks the source's active call; other numbers are inactive results; i = inactive; ? = inconclusive; / = no result given; ! = not confirmed by another sample; [ ] = remark or other dose. Shown is part of a subset that was picked to be rich in hits. Unless noted, calls come from the whole dose curve; as a rule, active = well fitted curve in the direction sought with a large enough effect; inconclusive = small, poorly fitted or top-dose-only effect, or another doubt; inactive = no such curve, though single readings can be large; an effect the other way counts as inactive or inconclusive. Unless noted, % is set by controls: 0 for no effect and ±100 for the full control effect; potency is the fitted concentration of half-maximal effect.

SMILES | RGS12 GoLoco inh | APEX1 inh | BLM helicase inh | JMJD2E inh | RECQ1 helicase | L3MBTL1 block
COc1ccc(/C=N/NC(=O)c2nc(-c3ccccc3)n(-c3ccccc3)n2)c(O)c1 | 11% | 0% | -5% | 18µM* | 1% | -12%
N#CC1=C(N)Oc2cc(N)ccc2C1c1ccsc1 (stereo not drawn) | 8% | -4% | -7% | 3% | i | 1%
COCCn1c(C)cc(C(=O)COC(=O)c2ccc(S(=O)(=O)N(C)C)cc2)c1C | / | 46% | / | / | / | 0%
C[n+]1cnn2c1SCC1(COC1)C2 | 10µM* | -10% | 0% | -11% | i | 4%
Cc1oc(-c2ccccc2Cl)nc1Cn1c(SCc2cccc(F)c2)nc2cccnc21 | / | / | -11% | / | / | /
CCC(C)NC(=O)c1cccc(OCc2c(C)noc2C)c1 (stereo not drawn) | 15% | 5% | -9% | -16% | 9% | -2%
Cc1cc(-c2ccc(N=Nc3ccc4c(S(=O)(=O)O)cc(S(=O)(=O)O)c(N)c4c3O)c(C)c2)ccc1N=Nc1ccc2c(S(=O)(=O)O)cc(S(=O)(=O)O)c(N)c2c1O | 29% | 2.5µM* | 11µM*! | ? | 8.9µM* | /
CC(C)C1O[C@H](/C=C\c2ccccc2)OCC1(C)C (stereo partly drawn) | 0%[14.2 µM] | / | / | / | / | /
COc1cc([C@H]2OC[C@H]3[C@@H]2CO[C@H]3c2ccc(O)c(OC)c2)ccc1O | / | 1% | / | / | / | 2%
c1coc(-c2ccc3ncnc(NCc4cccs4)c3c2)c1 | / | 13% | / | / | / | -5%
Oc1ccc(/C=N/N=C(c2ccccc2)c2ccccc2)c(O)c1O | 5% | ? | ? | 14µM* | -17% | 3.5µM*
COc1ccc2c([N+](=O)[O-])c(Cl)[nH]c2c1 | 0% | 2% | -7% | 16µM* | 8% | -9%
CC1=NN(c2ccccc2)C(=O)C1C=Nc1ccccc1O (stereo not drawn) | 6% | -2% | -9% | 32µM* | i | -23%
CNC1=C(Cl)C(=O)c2ccncc2C1=O | -9% | ? | 18µM* | ? | -5% | /
O=C(Cn1cncn1)N/N=C/c1cc([N+](=O)[O-])ccc1O | 5% | 1% | -2% | 25µM* | i | ?
CCNC(=S)NNC(=O)c1ccccn1 | -1% | 4% | -6% | ? | 0% | 3.5µM*
Cc1cc(NS(=O)(=O)c2ccc(N)cc2)nc(C)n1 | -5% | / | -12% | / | / | /
CC(=O)Nc1ccc(OC(C)=O)cc1 | / | / | 3% | / | / | /
CC1CCN(c2ccc(-c3nc(C(C)C)no3)cc2[N+](=O)[O-])CC1 | / | / | -14% | / | / | /
N#Cc1cccc(-c2nc3cnc(N4CCOCC4)nc3n(C3CC3)c2=O)c1 | 3.2µM* | -6% | -9% | / | -6% | /
CN(C)S(=O)(=O)c1ccc(C(=O)Nc2nc(-c3cc4ccccc4o3)cs2)cc1 | -10% | 8% | 3% | ? | i | 5%
CC(C)=CCC1=C(OCC(=O)O)C(=O)c2ccccc2C1=O | -10%[14.2 µM] | 55% | ? | 14µM* | i | /
CCCC[C@@H]1C[C@H]1C(NC(=O)c1ccccc1)c1ccc(C(=O)OC)cc1 (stereo partly drawn) | 2% | -9% | 2% | -9% | -10% | /
C#Cc1ccc([C@H]2C=C(C(=O)OCC=C)O[C@@H](OCC)[C@@H]2CCCO)cc1 | -2% | -2% | -11% | -11% | 22µM* | 7%
Cc1ccc(C2c3c(C)nn(-c4ccc([N+](=O)[O-])cc4)c3N=C3C(=O)Nc4ccccc4N32)cc1 (stereo not drawn) | 7% | 19% | -6% | -15% | -7% | -1%
SMILES | RGS12 GoLoco inh | APEX1 inh | BLM helicase inh | JMJD2E inh | RECQ1 helicase | L3MBTL1 block
CN(CC1CCCO1)S(=O)(=O)c1ccc(C(=O)Nc2nc(-c3ccccn3)cs2)cc1 (stereo not drawn) | 5% | 20% | 4% | ? | -3% | 32µM*
CCCCC(=O)O[C@]1(C(=O)CO)CCC2C3CCC4=CC(=O)CCC4(C)C3C(O)CC21C (stereo partly drawn) | / | / | 0% | / | / | /
O=C(O)/C=C\C(=O)Nc1ccc(Oc2ccccc2)cc1 | 1% | -3% | 2% | -11% | -1% | 0%
COc1ccc(NC(=O)CN(C)C(=O)c2cccc(-n3cccc3)c2)cc1 | / | 2.4µM* | / | / | / | 10µM*
N#CCCS(=O)(=O)c1ccccc1 | -3% | 1% | 1% | 17% | 4% | /
Cc1cc(O)c2c(c1)C(=O)c1cccc(O)c1C2=O | 4% | 32µM*! | -7% | ? | 7.1µM*! | -7%
CO[C@]1(NC(=O)C2SC(=C(C(N)=O)C(=O)O)S2)C(=O)N2C(C(=O)O)=C(CSc3nnnn3C)CS[C@H]21 (stereo partly drawn) | -4%[21.6 µM] | / | -4%[21.4 µM] | 7%[25.5 µM] | -2%[25.9 µM] | /
Cc1ccc(Sc2ccc(/C=C3/C(=O)NN(c4ccccc4)C3=O)o2)cc1 | 6% | 2% | -8% | -1% | -22% | /
O=C(Nc1ccc(F)cc1)Nc1ccc(N2CCCC2)c(S(=O)(=O)Nc2ccccc2Cl)c1 | 1% | ? | -8% | 22µM* | -9% | -13%
O=C(CN1CCN(c2ccc(O)cc2)CC1)Nc1cc([N+](=O)[O-])ccc1Cl | -19% | 1% | 6% | 14µM* | -8% | -4%
CC1=C(c2ccc(C)cc2)S(=O)(=O)NC1=NCc1ccccc1Cl | / | / | 0% | / | / | /
COc1ccccc1NC(=O)C1CCCN(c2ncnc3onc(-c4ccc(F)cc4)c23)C1 (stereo not drawn) | / | / | 2% | / | / | /
Cc1ccc(-n2ncc3c(Nc4ccc5c(c4)OCCO5)ncnc32)cc1C | / | / | -7% | / | / | /
O=C(N/N=C/c1cc(Cl)cc(Cl)c1O)c1ccncc1 | 1% | 4% | -1% | ? | -1% | 28µM*
COc1ccc(/C=C/C(=O)c2cc3c(cc2N)OCO3)cc1 | 2% | 5% | -9% | 22µM* | -14% | /
C[C@H]1Cc2c(COc3ccccc3)nc3c(c2CO1)CN(S(=O)(=O)c1ccc(C#N)cc1)CC3 | 7%[14.2 µM] | -3%[12.4 µM] | -3%[12.4 µM] | -1%[11.4 µM] | i[11.5 µM] | /
CC(C)C[C@H](NC(=O)[C@@H]1CCCN1C(=O)[C@H](CO)NC(=O)[C@H](Cc1ccccc1)NC(=O)CNC(=O)[C@@H]1CCCN1C(=O)[C@@H]1CCCN1C(=O)[C@@H](N)CCCN=C(N)N)C(=O)O | / | 0.5µM* | 0% | / | -4% | /
CC(C)(C)OC(=O)NCCCC[C@H](NC(=O)c1[nH]cnc1C(=O)Nc1ccc(Cl)cc1)C(=O)OC(C)(C)C | 6% | 7% | -17% | 22µM* | -13% | /
Cc1ccc(S(=O)(=O)/N=C2\C=C(Nc3cccc(C(=O)O)c3)C(=O)c3ccccc32)c(C)c1 | / | 53% | 25µM* | / | / | /
C=CCn1c(P(=O)(O)c2ccccc2)nc2ccccc21 | 5.6µM* | ? | -1% | -1% | 9% | ?
